Reference: PubChem BioAssay (NCI)
“And” between values parts separate entries of the source, which are not always exact repeats. Equal values may be shown once. About 79,000 compounds went through this panel and 15% of them were active in at least one assay; those are over-represented in the sample as a whole. The source made the active and inactive calls. Rule as the data show it: active = growth inhibition above about 70%; inactive = the rest.

Experiments:
[1] = NCI Yeast Anticancer Drug Screen. Data for the rad50 strain (AID 155);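 also: 0% = growth of vehicle-only cultures of the same strain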; details: S. cerevisiae rad50 strain growth inhibition, stronger effect = higher value; at 50.0 µM unless noted
Outline: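 Vehicle-treated cultures provide the reference for the growth inhibition reported for compound-exposed, repair-deficient yeast.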

[2] = NCI Yeast Anticancer Drug Screen. Data for the mec2-1 strain (AID 157); details: S. cerevisiae mec2-1 strain, stronger effect = higher value; at 50.0 µM unless noted
Outline: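 Each compound was tested on mec2-1 yeast, a strain altered in DNA damage repair or cell cycle control. Growth inhibition is reported relative to vehicle.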

[3] = NCI Yeast Anticancer Drug Screen. Data for the sgs1 mgt1 strain (AID 161);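 also: 0% = growth of cultures given vehicle only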; details: S. cerevisiae sgs1 mgt1 strain, stronger effect = higher value; at 50.0 µM unless noted
Outline: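 Inhibition of yeast growth, normalised to vehicle-treated controls, is reported for a strain bearing genetic alterations in DNA damage repair.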

[4] = NCI Yeast Anticancer Drug Screen. Data for the cln2 rad14 strain (AID 165);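 also: 0% = growth equal to vehicle treated cultures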; details: S. cerevisiae cln2 rad14 strain, stronger effect = higher value; at 50.0 µM unless noted
Outline: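 Test compounds were added to cln2 rad14 yeast cultures; inhibition of growth was then determined by comparison with vehicle treatment.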

[5] = NCI Yeast Anticancer Drug Screen. Data for the bub3 strain (AID 167); details: S. cerevisiae bub3 mutant strain, stronger effect = higher value; at 50.0 µM unless noted
Outline: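 Mutant yeast screening strain plus compound; vehicle-treated cultures serve as the 0% inhibition reference.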

[6] = NCI Yeast Anticancer Drug Screen. Data for the mlh1 rad18 strain (AID 175); details: S. cerevisiae mlh1 rad18 strain growth inhibition, stronger effect = higher value; at 50.0 µM unless noted
Outline: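 Inhibition values reflect reduced growth of mutant yeast versus vehicle-treated controls following compound exposure; the mutations affect DNA damage repair.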

Measured: growth inhibition

CCCCNC(=O)c1cc(=O)[nH]c(=O)[nH]1
inactive: [1] 1.5% | [2] -6.55% | [3] 6.6% | [4] 5.6% | [5] -16.1% | [6] 20.1%

Oc1cc(O)c2cc(O)c(-c3ccc(O)c(O)c3)[o+]c2c1
inactive: [1] 11.4% | [2] 2.2% | [3] 23.4% | [4] 4.1% | [5] 31.1% | [6] 28.1%

N#CCCN1CCCC(=O)NC1=O
inactive: [1] 4.4% | [2] -14.4% | [3] -5.35% | [4] -37.7% | [5] -7.4% | [6] -15.4%

O=C(CN1CCCCCC1)Nc1ccc2c(c1)C(=O)c1ccc(NC(=O)CN3CCCCCC3)cc1C2=O
inactive: [1] -12.3% | [2] 37.8% | [3] 51.1% | [4] 38.6% | [5] 8.95% | [6] 36.4%

COc1c2c(cc3c1C(=O)c1c(O)cccc1C3=O)CC(O)CC2 (centres undefined)
inactive: [1] -14.7% | [2] -33.2% | [3] -13.4% | [4] -10.5% | [5] 2.8% | [6] -22.9%

OC(CCN1CC2CCC(CC2)C1)(Cc1ccccc1)c1cccs1 (centres undefined)
inactive: [1] 6.75% | [2] 2.7% | [3] 21.1% | [4] 11.2% | [5] 17.1% | [6] 32.5%

COc1ccc2ncccc2c1[N+](=O)[O-]
inactive: [1] -5.55% | [2] -44.3% | [3] -5.8% | [4] -14.5% | [5] -23.4% | [6] -18.6%

COC(=O)C(CCCCCCCC(C(=O)OC)c1nc2n(c1O)C(=N)N=N2)c1nc2n(c1O)C(=N)N=N2 (centres undefined)
inactive: [1] -20.6% | [2] -3.75% | [3] -7.95% | [4] 11.8% | [5] 10.2% | [6] 4.75%

Nc1ncnc2c1ncn2C1OC(COP(=O)(O)O)C(O)C1O (centres undefined)
inactive: [1] -9.65% and -9.3% | [2] 1.65% and -12.6% | [3] 15.6% and -9.1% | [4] 2.95% and 9.25% | [5] 0.85% and -17.9% | [6] -9% and -13.2%

CN(C)C(=NN=C(N(C)C)N(C)C)N(C)C
inactive: [1] 12.2% | [2] -4.2% | [3] 0.05% | [4] -39% | [5] -5.85% | [6] 1.5%

NCCNc1ccccc1
inactive: [1] -32.9% | [2] -62% | [3] -42.2% | [4] 6.6% | [5] -20.4% | [6] -22.9%

COc1ccc(C(NC(N)=O)c2cc3c(cc2OC(C)=O)OCO3)cc1 (centres undefined)
inactive: [1] -7.25% | [2] -1.95% | [3] -6.65% | [4] -9.05% | [5] 5.7% | [6] -0.4%

COc1ccc(/C(=C(/c2ccc(OC)cc2)C2CC2)C2CC2)cc1
inactive: [1] -5.3% | [2] 7.25% | [3] 11% | [4] -14.8% | [5] 5.45% | [6] 10.6%

CN1C(=O)N(C)C2(O)c3ccccc3C(=O)C12O (centres undefined)
inactive: [1] 14.6% | [2] 2.9% | [3] 18.9% | [4] 15% | [5] 19.8% | [6] 38.9%

CCNc1cccc(C)c1
inactive: [1] 28.9% | [2] -10.7% | [3] -16.2% | [4] -33.8% | [5] 12.8% | [6] 23.1%

Cc1cc(=O)[nH]c(NNC(C#N)c2cccc([N+](=O)[O-])c2)n1 (centres undefined)
inactive: [1] -18.5% | [2] -11.1% | [3] -31.1% | [4] -12.8% | [5] -7.4% | [6] -39.5%

O=C(O)/C=C\C(=O)NNC(=O)/C=C\C(=O)O
inactive: [1] 5.55% | [2] -2.8% | [3] -5.05% | [4] -18.9% | [5] 5.45% | [6] -24.4%

CCC(=O)C1(C)OC1C(C)CC(C)C1OC(=O)CC2(O)CC=C(C)C(O2)/C(C)=C/CCCC(OC2CC(OC(N)=O)C(O)C(C)O2)/C=C/C(C)C(O)C1C (centres undefined)
active: [1] 78% | [2] 83.5% | [3] 82.5% | [4] 84.5% | [5] 85.2% | [6] 83.2%

Cc1ccc(S(=O)(=O)C2OC(CO)C(O)C(O)C2O)cc1 (centres undefined)
inactive: [1] -11.5% | [2] -16.6% | [3] -5.55% | [4] -21.1% | [5] 14.9% | [6] -6.25%

CC(=O)C[n+]1cccc(Br)c1
inactive: [1] -6.7% | [2] 8.7% | [3] 10.2% | [4] -8.15% | [5] 9.5% | [6] -5.9%

CC(=O)OC(C)(C)C#CC(C)(C)OC(C)=O
inactive: [1] -9.95% | [2] -24.4% | [3] -15.4% | [4] 3% | [5] -11.7% | [6] -19.3%

Cc1ccc(C(CC(=O)C(C)(C)CN2CCCCC2)SCCS(=O)(=O)O)cc1 (centres undefined)
inactive: [1] 7.5% | [2] -7.95% | [3] 11.1% | [4] 9.4% | [5] 4.3% | [6] 20%

Cc1cc(Cl)ccc1NC(=O)C(=O)Cc1ccc([N+](=O)[O-])c([N+](=O)[O-])c1CC(=O)C(=O)Nc1ccc(Cl)cc1C
inactive: [1] -10.6% | [2] -30.4% | [3] -13.6% | [4] -7.8% | [5] 18.6% | [6] 7%

O=C(c1ccccc1)c1ccc(NC(=O)C(F)(F)F)cc1
inactive: [1] 15.7% | [2] 5.9% | [3] 3.85% | [4] 4.75% | [5] -0.15% | [6] 18.9%

Cc1cc(C)c(-c2c(C)cc(C)c(C(=O)c3ccc([N+](=O)[O-])cc3)c2C)c(C)c1C(=O)c1ccc([N+](=O)[O-])cc1
inactive: [1] 25.7% | [2] 2.85% | [3] 11.8% | [4] 9.25% | [5] 3.2% | [6] 8.85%

CCCCC1(N=[N+]=[N-])C(=O)C2C=CC=C3c4ccccc4N(C1=O)C32 (centres undefined)
inactive: [1] -1.15% | [2] -11.2% | [3] -5.8% | [4] -43.2% | [5] 34.7% | [6] 2.85%

CC(C)=C1C2C(C13C(=O)OC(C)(C)OC3=O)C2(C)C (centres undefined)
inactive: [1] -10.5% | [2] -16.9% | [3] -11.6% | [4] 7.9% | [5] -21.6% | [6] -9.2%

CCOC(=O)COc1ccc(OC)c2c1C(=O)CCC2
inactive: [1] 21.1% | [2] 16.7% | [3] 6.15% | [4] 29.2% | [5] 10% | [6] 15%

CN(C)c1ccc(-c2nc(-c3cc4c(ccc5ccccc54)oc3=O)cs2)cc1
inactive: [1] 22.1% | [2] 15.6% | [3] -7.55% | [4] 6.4% | [5] -19.8% | [6] -36%

C[C@]12C=CC(=O)C=C1CC[C@@H]1[C@@H]2C(=O)C[C@@]2(C)[C@H]1CC[C@]2(O)C(=O)COC(=O)CSc1c2ccccc2nc2ccccc12
inactive: [1] 35.6% | [2] 5.8% | [3] 8.15% | [4] 24.8% | [5] -9.4% | [6] 19.3%

CC(C)CCCC(C)C1CCC2C3CC(C(=O)O)C(C)(CCC(=O)O)C3CCC12C (centres undefined)
inactive: [1] 44% | [2] 36% | [3] 43.9% | [4] 30% | [5] 4% | [6] 41.7%

CC(=O)Nc1ccc(CCCc2ccc([N+](=O)[O-])cc2)cc1
inactive: [1] 3.15% | [2] 3.35% | [3] -10.9% | [4] -70.2% | [5] 1.6% | [6] 0%

CCC(SC(CC)(CC)C(=O)O)C(N)=O (centres undefined)
inactive: [1] -9.9% | [2] 0.05% | [3] -8.15% | [4] -23% | [5] -6% | [6] -8.1%

CC1(C)OC2OC3C(Br)C(=O)OC3C2O1 (centres undefined)
inactive: [1] 14.8% | [2] -8.45% | [3] 24.7% | [4] 9.65% | [5] 24.1% | [6] 26.2%

CC(C)C(=O)OC1(CC2CCCCN2C)CCCCC1 (centres undefined)
inactive: [1] -3.2% | [2] 13.7% | [3] 3.95% | [4] -5.8% | [5] 5.3% | [6] 6.85%

CCCCCCCCCCCCOC(=O)NC1c2ccccc2Oc2ccccc21
inactive: [1] 30.4% | [2] 17.6% | [3] 26.6% | [4] 32.5% | [5] 19.6% | [6] 43.4%

O=C(OC1CCCCCCC1OC(=O)c1ccc([N+](=O)[O-])cc1)c1ccc([N+](=O)[O-])cc1 (centres undefined)
inactive: [1] 7.05% | [2] 1.85% | [3] 6.4% | [4] 11.8% | [5] -4.8% | [6] 1.7%

CC12CC[C@H](O)C(C)(C)[C@H]1CC[C@](C)(O)C2COc1ccc2ccc(=O)oc2c1 (some centres undefined)
inactive: [4] 37.1%
active: [1] 86.3% | [2] 75.2% | [3] 85.6% | [5] 76.3% | [6] 77.1%

CC1=C/C(O)CC(=O)Cc2nc(co2)C(=O)N2CCC=C2C(=O)OC(C(C)C)C(C)/C=C\C(=O)NC/C=C\1 (centres undefined)
inactive: [1] 39.5% and -2.6% | [2] -11.6% and 18.7% | [3] 22.7% and 0.6% | [4] 13.9% and 5.6% | [5] 37.5% and -3% | [6] 35.2% and 2.2%
